The whole screen tested about 5,500 compounds, of which about 2,000 (36%) were called active. Not shown: some 18% with an inconclusive outcome. Rule as the data show it: active = normalized growth mostly below about 0.91 (no sharp cut-off); inconclusive = no clear call, values can overlap the other calls; inactive = mostly above about 0.92. This is one part of the list.
Assay: chemical genetic growth profiling, strain panel (AID 1159580);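 also: tested at 20 µM; growth read once vehicle control cultures reached saturation at 30 °C; 1 = growth at the plate median or of vehicle wells; lower values mean less growth of the strain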
Settings: growth OD
[1] = S. cerevisiae deletion strains, locus YAL013W, strain DEP1, active compounds read low
[2] = S. cerevisiae deletion strains, locus YBR229C, strain ROT2, active compounds read low
[3] = S. cerevisiae deletion strains, locus YDL101C, strain DUN1, active compounds read low
[4] = S. cerevisiae deletion strains, locus YDR150W, strain NUM1, active compounds read low
[5] = S. cerevisiae deletion strains, locus YEL061C, strain CIN8, active compounds read low
[6] = S. cerevisiae deletion strains, locus YGR078C, strain PAC10, active compounds read low
[7] = S. cerevisiae deletion strains, locus YHR030C, strain SLT2, active compounds read low
[8] = S. cerevisiae deletion strains, locus YHR087W, strain rtc3, active compounds read low
[9] = S. cerevisiae deletion strains, locus YJR043C, strain POL32, active compounds read low
[10] = S. cerevisiae deletion strains, locus YJR075W, strain HOC1, active compounds read low
[11] = S. cerevisiae deletion strains, locus YLR039C, strain RIC1, active compounds read low
[12] = S. cerevisiae deletion strains, locus YLR058C, strain SHM2 (second series), active compounds read low
[13] = S. cerevisiae deletion strains, locus YLR085C, strain ARP6, active compounds read low
[14] = S. cerevisiae deletion strains, locus YLR262C, strain YPT6, active compounds read low
[15] = S. cerevisiae deletion strains, locus YML094W, strain GIM5, active compounds read low
[16] = S. cerevisiae deletion strains, locus YMR219W, strain ESC1, active compounds read low
[17] = S. cerevisiae deletion strains, locus YMR263W, strain SAP30, active compounds read low
[18] = S. cerevisiae deletion strains, locus YNL153C, strain GIM3, active compounds read low
[19] = S. cerevisiae deletion strains, locus YNL298W, strain CLA4 (second series), active compounds read low
[20] = S. cerevisiae deletion strains, locus YNL322C, strain KRE1, active compounds read low
[21] = S. cerevisiae deletion strains, locus YNR030W, strain Alg12, active compounds read low
[22] = S. cerevisiae deletion strains, locus YOL006C, strain TOP1, active compounds read low
[23] = S. cerevisiae deletion strains, locus YPL055C, strain LGE1, active compounds read low
[24] = S. cerevisiae deletion strains, locus YPL241C, strain CIN2, active compounds read low
[25] = S. cerevisiae deletion strains, locus YPR135W, strain CTF4, active compounds read low
[26] = S. cerevisiae deletion strains, locus YGR229C, strain SMI1, active compounds read low
[27] = S. cerevisiae deletion strains, locus YJL187C, strain SWE1, active compounds read low
[28] = S. cerevisiae strains, strain wild type, active compounds read low

Measured: normalized growth

Cc1ccc(NC(=S)NCCO)c(C)c1
inactive: [1] 1 | [2] 0.987 | [3] 1.01 | [4] 1 | [5] 0.99 | [6] 1.01 | [7] 1 | [8] 1.01 | [9] 0.997 | [10] 0.978 | [11] 1.01 | [12] 0.996 | [13] 1 | [14] 1 | [15] 1.01 | [16] 1 | [17] 1 | S. cerevisiae deletion strains, locus YNL128W, strain TEP1, active compounds read low 1 | [18] 1 | [19] 1.02 | [20] 0.98 | [21] 0.986 | [22] 1.03 | [23] 1.01 | [24] 0.945 | [25] 1.03

COCCCNC(=S)Nc1ccc(C)cc1C
inactive: [1] 0.985 | [2] 0.974 | [3] 0.968 | [4] 0.966 | [5] 1.01 | [6] 0.98 | [26] 0.986 | [7] 0.974 | [8] 1.04 | [27] 0.993 | [9] 0.977 | [10] 1 | [11] 0.975 | [12] 0.982 | [13] 0.921 | [14] 0.961 | [15] 1 | [16] 0.99 | [17] 0.999 | [18] 0.986 | [19] 0.97 | [20] 0.981 | [21] 1 | [22] 0.923 | [23] 1.01 | [24] 0.973 | [25] 0.917 | [28] 0.987

Cc1ccc(-n2cccc2)c(NC(=S)Nc2ccc(Br)cc2OC(F)(F)F)c1
inactive: [1] 0.978 | [2] 1 | [3] 1.02 | S. cerevisiae deletion strains, locus YDL134C, strain PPH21, active compounds read low 1.01 | [4] 0.892 | [5] 0.988 | [6] 0.973 | [26] 1.03 | [8] 1.02 | [27] 0.987 | [9] 1.03 | [10] 0.972 | [12] 1.01 | [15] 0.904 | [16] 1.01 | [17] 0.964 | [18] 0.979 | [20] 1.01 | [21] 0.925 | [22] 0.796 | [23] 0.882 | [24] 0.92 | [25] 0.679 | [28] 0.998
active: [7] 0.558 | [11] 0.621 | [13] 0.658 | [14] 0.587 | [19] 0.757

CCCCCCCCCCCCCCCC(=O)OC1C(SC)OC(C(NC(=O)C2CC(CCC)CN2C)C(C)Cl)C(O)C1O (stereo not given)
inactive: S. cerevisiae deletion strains, locus YAL021C, strain ccr4, active compounds read low 0.958 | S. cerevisiae deletion strains, locus YAL026C, strain drs2, active compounds read low 0.976 | S. cerevisiae deletion strains, locus YAL030W, strain snc1, active compounds read low 0.989 | S. cerevisiae deletion strains, locus YBL061C, strain skt5, active compounds read low 0.963 | S. cerevisiae deletion strains, locus YBR009C, strain hhf1, active compounds read low 0.977 | S. cerevisiae deletion strains, locus YBR023C, strain chs3, active compounds read low 0.984 | S. cerevisiae deletion strains, locus YBR171W, strain sec66, active compounds read low 0.961 | S. cerevisiae deletion strains, locus YBR231C, strain swc5, active compounds read low 0.979 | S. cerevisiae deletion strains, locus YBR279W, strain paf1, active compounds read low 0.981 | S. cerevisiae deletion strains, locus YCL011C, strain gbp2, active compounds read low 0.978 | S. cerevisiae deletion strains, locus YCL016C, strain dcc1, active compounds read low 0.982 | S. cerevisiae deletion strains, locus YCL061C, strain MRC1, active compounds read low 0.98 | S. cerevisiae deletion strains, locus YCL069W, strain vba3, active compounds read low 0.985 | S. cerevisiae deletion strains, locus YCR088W, strain abp1, active compounds read low 0.972 | S. cerevisiae deletion strains, locus YDL005C, strain med2, active compounds read low 0.968 | S. cerevisiae deletion strains, locus YDL040C, strain nat1, active compounds read low 0.979 | S. cerevisiae deletion strains, locus YDR001C, strain nth1, active compounds read low 0.974 | S. cerevisiae deletion strains, locus YDR069C, strain doa4, active compounds read low 0.975 | S. cerevisiae deletion strains, locus YDR137W, strain rgp1, active compounds read low 1 | S. cerevisiae deletion strains, locus YDR159W, strain sac3, active compounds read low 0.958 | S. cerevisiae deletion strains, locus YDR195W, strain ref2 0.964 | S. cerevisiae deletion strains, locus YDR297W, strain sur2, active compounds read low 0.976 | S. cerevisiae deletion strains, locus YDR334W, strain swr1, active compounds read low 0.973 | S. cerevisiae deletion strains, locus YDR335W, strain msn5, active compounds read low 0.978 | S. cerevisiae deletion strains, locus YDR392W, strain spt3, active compounds read low 0.96 | S. cerevisiae deletion strains, locus YEL003W, strain gim4, active compounds read low 0.98 | S. cerevisiae deletion strains, locus YEL037C, strain rad23, active compounds read low 0.979 | S. cerevisiae deletion strains, locus YEL061C, strain CIN8 (second series), active compounds read low 0.985 | S. cerevisiae deletion strains, locus YER015W, strain faa2, active compounds read low 0.972 | S. cerevisiae deletion strains, locus YER016W, strain bim1, active compounds read low 0.976 | S. cerevisiae deletion strains, locus YER111C, strain swi4, active compounds read low 0.964 | S. cerevisiae deletion strains, locus YER155C, strain BEM2 (second series), active compounds read low 0.968 | S. cerevisiae deletion strains, locus YFR010W, strain ubp6, active compounds read low 0.961 | S. cerevisiae deletion strains, locus YGL167C, strain pmr1, active compounds read low 0.972 | S. cerevisiae deletion strains, locus YGL173C, strain kem1, active compounds read low 0.975 | S. cerevisiae deletion strains, locus YGL227W, strain vid30, active compounds read low 0.963 | S. cerevisiae deletion strains, locus YGL240W, strain doc1, active compounds read low 0.983 | S. cerevisiae deletion strains, locus YGL253W, strain hxk2, active compounds read low 0.978 | S. cerevisiae deletion strains, locus YHR013C, strain ard1, active compounds read low 0.98 | S. cerevisiae deletion strains, locus YHR027C, strain rpn1, active compounds read low 0.985 | S. cerevisiae deletion strains, locus YHR142W, strain chs7, active compounds read low 0.97 | S. cerevisiae deletion strains, locus YJL092W, strain hpr5, active compounds read low 0.967 | S. cerevisiae deletion strains, locus YJL095W, strain BCK1 (second series), active compounds read low 0.99 | S. cerevisiae deletion strains, locus YJL115W, strain asf1, active compounds read low 0.974 | S. cerevisiae deletion strains, locus YJL129C, strain trk1, active compounds read low 0.983 | S. cerevisiae deletion strains, locus YJL154C, strain vps35, active compounds read low 0.963 | S. cerevisiae deletion strains, locus YJL164C, strain tpk1, active compounds read low 0.986 | S. cerevisiae deletion strains, locus YJL166W, strain qcr8, active compounds read low 0.988 | [27] 0.982 | S. cerevisiae deletion strains, locus YKL160W, strain elf1, active compounds read low 0.988 | S. cerevisiae deletion strains, locus YKR026C, strain gcn3, active compounds read low 0.973 | S. cerevisiae deletion strains, locus YKR091W, strain srl3, active compounds read low 0.985 | S. cerevisiae deletion strains, locus YLL001W, strain dnm1, active compounds read low 0.99 | S. cerevisiae deletion strains, locus YLL026W, active compounds read low 0.974 | S. cerevisiae deletion strains, locus YLL041C, strain sdh2, active compounds read low 0.978 | S. cerevisiae deletion strains, locus YLR027C, strain aat2, active compounds read low 0.976 | S. cerevisiae deletion strains, locus YLR221C, strain rsa3, active compounds read low 0.976 | S. cerevisiae deletion strains, locus YLR258W, strain gsy2, active compounds read low 0.984 | S. cerevisiae deletion strains, locus YLR262C, strain YPT6 (second series), active compounds read low 1.02 | S. cerevisiae deletion strains, locus YLR320W, strain mms22, active compounds read low 0.964 | S. cerevisiae deletion strains, locus YLR342W, strain FKS1, active compounds read low 0.966 | S. cerevisiae deletion strains, locus YLR357W, strain rsc2, active compounds read low 0.95 | S. cerevisiae deletion strains, locus YLR370C, strain arc18, active compounds read low 0.977 | S. cerevisiae deletion strains, locus YLR384C, strain iki3, active compounds read low 0.955 | S. cerevisiae deletion strains, locus YML120C, strain ndi1, active compounds read low 0.989 | S. cerevisiae deletion strains, locus YMR058W, strain fet3, active compounds read low 0.977 | S. cerevisiae deletion strains, locus YMR125W, strain sto1, active compounds read low 0.971 | S. cerevisiae deletion strains, locus YMR129W, active compounds read low 0.977 | S. cerevisiae deletion strains, locus YMR205C, strain PFK2, active compounds read low 0.972 | S. cerevisiae deletion strains, locus YMR231W, strain pep5, active compounds read low 0.959 | S. cerevisiae deletion strains, locus YNL071W, strain lat1, active compounds read low 0.993 | S. cerevisiae deletion strains, locus YNL209W, strain ssb2, active compounds read low 0.985 | S. cerevisiae deletion strains, locus YNL248C, strain rpa49, active compounds read low 0.979 | S. cerevisiae deletion strains, locus YNL322C, strain KRE1 (second series), active compounds read low 0.969 | S. cerevisiae deletion strains, locus YNR049C, strain mso1, active compounds read low 0.972 | S. cerevisiae deletion strains, locus YOR001W, strain rrp6, active compounds read low 0.981 | S. cerevisiae deletion strains, locus YOR070C, strain gyp1, active compounds read low 0.972 | S. cerevisiae deletion strains, locus YOR080W, strain dia2, active compounds read low 0.98 | S. cerevisiae deletion strains, locus YOR083W, strain WHI5, active compounds read low 0.988 | S. cerevisiae deletion strains, locus YOR106W, strain vam3, active compounds read low 0.973 | S. cerevisiae deletion strains, locus YOR265W, strain rbl2, active compounds read low 0.986 | S. cerevisiae deletion strains, locus YOR270C, strain vph1, active compounds read low 0.998 | S. cerevisiae deletion strains, locus YOR290C, strain snf2, active compounds read low 0.974 | S. cerevisiae deletion strains, locus YPL051W, strain arl3, active compounds read low 0.972 | S. cerevisiae deletion strains, locus YPL078C, strain atp4, active compounds read low 0.976 | S. cerevisiae deletion strains, locus YPL106C, strain sse1, active compounds read low 0.979 | S. cerevisiae deletion strains, locus YPL240C, strain hsp82, active compounds read low 0.976

From PubChem BioAssay AID1159580 (chemical genetic matrix, 2015)
